# Assay results taken from PMC7862700, “An all-to-all approach to the identification of sequence-specific readers for epigenetic DNA modifications on cytosine”.
# Legend:
# Experiment in all cases: DAPPL (digital affinity profiling via proximity ligation, sequencing); 10 mM Tris-HCl pH 7.5, 50 mM NaCl, 1 mM DTT, 4% glycerol, room temperature, 30 min; GST-TFs on glutathione beads, 16-mer random dsDNA library, 0.1% formaldehyde crosslink after washing; high values mean tight binding
# [1] = biological target: T1, FEV (Homo sapiens, UniProt Q99581 1-238); details: protein: recombinant; tags: N-terminal GST; dsDNA, one strand shown
# T1 sequence: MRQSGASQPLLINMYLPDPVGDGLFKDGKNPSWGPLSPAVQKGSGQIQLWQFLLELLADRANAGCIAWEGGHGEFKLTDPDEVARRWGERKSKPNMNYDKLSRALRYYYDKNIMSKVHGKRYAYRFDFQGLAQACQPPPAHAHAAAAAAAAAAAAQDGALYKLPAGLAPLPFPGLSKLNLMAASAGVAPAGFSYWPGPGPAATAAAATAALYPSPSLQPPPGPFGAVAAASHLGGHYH
# In short: (§1)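 Binding signal is defined as a hexamer's read frequency for one factor over its frequency for the tag-only sample. To obtain reads, GST-fused human transcription factors were expressed in yeast, captured on glutathione beads, barcoded with DNA and pooled with that sample. Pools met 200 nmole of a 16-mer random double-stranded DNA library in Tris/NaCl/DTT/glycerol buffer for 30 min at room temperature before washing, 0.1% formaldehyde crosslinking, proximity ligation (BsaI/T4 ligase, 1 h, 37 °C), PCR and Illumina NextSeq500 sequencing.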
# [2] = biological target: ETV5 (Homo sapiens, UniProt P41161 1-510); details: protein: recombinant; tags: N-terminal GST; dsDNA, one strand shown
# Chain of ETV5 (P41161 whole entry): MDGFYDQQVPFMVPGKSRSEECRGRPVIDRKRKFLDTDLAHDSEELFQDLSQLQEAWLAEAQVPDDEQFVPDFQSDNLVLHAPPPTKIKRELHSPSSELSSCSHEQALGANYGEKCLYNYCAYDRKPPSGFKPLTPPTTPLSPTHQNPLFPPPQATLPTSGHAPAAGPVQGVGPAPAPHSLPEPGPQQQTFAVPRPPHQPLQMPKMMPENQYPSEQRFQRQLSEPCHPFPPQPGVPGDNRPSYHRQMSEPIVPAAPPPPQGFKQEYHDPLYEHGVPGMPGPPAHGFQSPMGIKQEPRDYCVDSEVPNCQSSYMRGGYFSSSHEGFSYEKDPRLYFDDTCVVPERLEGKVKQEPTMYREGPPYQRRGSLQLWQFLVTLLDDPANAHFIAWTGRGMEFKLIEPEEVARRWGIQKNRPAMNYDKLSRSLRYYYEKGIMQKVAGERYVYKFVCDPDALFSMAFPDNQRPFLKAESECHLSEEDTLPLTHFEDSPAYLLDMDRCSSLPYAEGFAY
# In short: as §1
# [3] = biological target: HSF1 (Homo sapiens, UniProt Q00613 1-529); details: protein: recombinant; tags: N-terminal GST; chain copies: 3; dsDNA, one strand shown
# Chain of HSF1 (Q00613 whole entry): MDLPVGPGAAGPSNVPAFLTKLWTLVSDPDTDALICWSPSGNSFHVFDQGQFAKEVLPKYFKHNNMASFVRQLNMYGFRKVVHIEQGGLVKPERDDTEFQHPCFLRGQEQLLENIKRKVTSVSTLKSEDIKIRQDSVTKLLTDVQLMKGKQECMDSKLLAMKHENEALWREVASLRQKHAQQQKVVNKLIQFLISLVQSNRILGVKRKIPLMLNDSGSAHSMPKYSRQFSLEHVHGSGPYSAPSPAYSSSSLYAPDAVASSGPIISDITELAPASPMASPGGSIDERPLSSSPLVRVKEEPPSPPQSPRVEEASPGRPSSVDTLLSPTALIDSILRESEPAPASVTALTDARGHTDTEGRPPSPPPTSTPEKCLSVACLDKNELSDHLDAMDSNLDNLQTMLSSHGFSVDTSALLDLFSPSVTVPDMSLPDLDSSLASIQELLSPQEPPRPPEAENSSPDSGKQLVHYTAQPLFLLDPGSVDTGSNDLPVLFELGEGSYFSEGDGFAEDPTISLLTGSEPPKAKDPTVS
# In short: as §1
# [4] = biological target: T2, SPIC (Homo sapiens, UniProt Q8N5J4 1-248); details: protein: recombinant; tags: N-terminal GST; dsDNA, one strand shown
# T2 sequence: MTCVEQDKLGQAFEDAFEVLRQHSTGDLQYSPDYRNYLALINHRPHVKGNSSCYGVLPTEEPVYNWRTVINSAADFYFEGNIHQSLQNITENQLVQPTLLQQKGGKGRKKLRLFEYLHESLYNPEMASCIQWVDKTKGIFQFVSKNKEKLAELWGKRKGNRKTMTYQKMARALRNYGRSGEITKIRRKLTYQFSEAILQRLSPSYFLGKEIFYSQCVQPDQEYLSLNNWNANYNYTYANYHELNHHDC
# In short: as §1
# [5] = biological target: ELF4 (Homo sapiens, UniProt Q99607 1-663); details: protein: recombinant; tags: N-terminal GST; dsDNA, one strand shown
# Chain of ELF4 (Q99607 whole entry): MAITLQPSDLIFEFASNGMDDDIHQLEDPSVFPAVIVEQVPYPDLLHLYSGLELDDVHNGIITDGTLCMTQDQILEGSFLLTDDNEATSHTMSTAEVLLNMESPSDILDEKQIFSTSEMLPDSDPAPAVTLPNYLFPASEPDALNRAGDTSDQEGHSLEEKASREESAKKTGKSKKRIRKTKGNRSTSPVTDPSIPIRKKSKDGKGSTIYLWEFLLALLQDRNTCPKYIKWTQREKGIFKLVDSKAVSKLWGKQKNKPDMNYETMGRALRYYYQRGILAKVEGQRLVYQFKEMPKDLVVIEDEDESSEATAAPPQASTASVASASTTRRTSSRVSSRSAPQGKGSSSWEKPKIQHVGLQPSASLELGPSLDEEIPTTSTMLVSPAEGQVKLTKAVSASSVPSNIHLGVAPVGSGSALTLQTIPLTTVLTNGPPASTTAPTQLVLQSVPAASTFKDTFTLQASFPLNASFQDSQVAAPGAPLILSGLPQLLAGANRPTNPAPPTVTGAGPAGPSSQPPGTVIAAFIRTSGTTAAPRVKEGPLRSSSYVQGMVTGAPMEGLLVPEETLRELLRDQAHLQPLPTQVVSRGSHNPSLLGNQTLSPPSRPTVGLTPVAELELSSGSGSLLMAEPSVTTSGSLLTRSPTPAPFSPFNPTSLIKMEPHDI
# In short: as §1
# [6] = biological target: T3, ELK4 (Homo sapiens, UniProt P28324-2 1-405); details: protein: recombinant; tags: N-terminal GST; dsDNA, one strand shown
# T3 sequence: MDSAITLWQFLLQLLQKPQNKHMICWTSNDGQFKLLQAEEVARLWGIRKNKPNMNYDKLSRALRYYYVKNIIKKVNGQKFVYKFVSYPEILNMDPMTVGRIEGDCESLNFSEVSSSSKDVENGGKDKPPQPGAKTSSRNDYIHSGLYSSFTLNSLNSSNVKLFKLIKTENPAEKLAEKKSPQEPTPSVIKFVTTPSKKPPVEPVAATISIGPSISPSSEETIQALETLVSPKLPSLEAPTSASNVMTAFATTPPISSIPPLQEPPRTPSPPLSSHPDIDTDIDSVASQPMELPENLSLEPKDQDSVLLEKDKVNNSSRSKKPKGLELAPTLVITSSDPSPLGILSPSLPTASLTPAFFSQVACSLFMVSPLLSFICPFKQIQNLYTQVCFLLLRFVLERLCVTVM
# In short: as §1
# [7] = biological target: T4, ETV2 (Homo sapiens, UniProt O00321 1-342); details: protein: recombinant; tags: N-terminal GST; dsDNA, one strand shown
# T4 sequence: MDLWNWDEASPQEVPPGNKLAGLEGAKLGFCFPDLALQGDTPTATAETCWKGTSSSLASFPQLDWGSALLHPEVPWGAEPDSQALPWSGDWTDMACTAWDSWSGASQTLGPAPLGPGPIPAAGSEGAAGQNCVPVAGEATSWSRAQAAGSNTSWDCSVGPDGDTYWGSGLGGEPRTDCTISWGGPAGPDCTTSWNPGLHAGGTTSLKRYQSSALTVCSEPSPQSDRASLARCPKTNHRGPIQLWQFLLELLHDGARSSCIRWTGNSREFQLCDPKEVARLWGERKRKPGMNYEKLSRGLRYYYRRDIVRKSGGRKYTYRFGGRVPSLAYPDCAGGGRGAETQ
# In short: as §1
# [8] = biological target: T5, ELF3 (Homo sapiens, UniProt P78545 1-371); details: protein: recombinant; tags: N-terminal GST; dsDNA, one strand shown
# T5 sequence: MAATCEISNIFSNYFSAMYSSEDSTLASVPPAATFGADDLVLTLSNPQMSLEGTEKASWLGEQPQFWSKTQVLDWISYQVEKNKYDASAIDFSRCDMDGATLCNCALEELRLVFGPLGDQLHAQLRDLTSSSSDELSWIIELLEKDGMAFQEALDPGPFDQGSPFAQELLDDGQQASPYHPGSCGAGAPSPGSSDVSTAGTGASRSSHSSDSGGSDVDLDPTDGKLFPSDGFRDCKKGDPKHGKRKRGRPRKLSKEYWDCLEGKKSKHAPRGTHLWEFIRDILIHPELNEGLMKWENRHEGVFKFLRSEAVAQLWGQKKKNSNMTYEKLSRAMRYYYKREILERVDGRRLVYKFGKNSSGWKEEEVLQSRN
# In short: as §1
# [9] = biological target: CRX (Homo sapiens, UniProt O43186 1-299); details: protein: recombinant; tags: N-terminal GST; dsDNA, one strand shown
# Chain of CRX (O43186 whole entry): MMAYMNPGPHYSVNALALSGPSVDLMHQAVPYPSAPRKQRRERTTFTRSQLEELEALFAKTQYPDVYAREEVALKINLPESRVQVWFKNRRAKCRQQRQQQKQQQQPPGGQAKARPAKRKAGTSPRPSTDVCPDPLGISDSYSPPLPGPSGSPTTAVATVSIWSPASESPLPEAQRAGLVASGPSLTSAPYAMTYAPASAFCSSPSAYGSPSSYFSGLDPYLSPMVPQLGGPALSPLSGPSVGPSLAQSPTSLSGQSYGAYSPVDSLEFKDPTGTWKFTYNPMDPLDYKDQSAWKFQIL
# In short: as §1
# [10] = biological target: ETV1 (Homo sapiens, UniProt P50549 1-477); details: protein: recombinant; tags: N-terminal GST; dsDNA, one strand shown
# Chain of ETV1 (P50549 whole entry): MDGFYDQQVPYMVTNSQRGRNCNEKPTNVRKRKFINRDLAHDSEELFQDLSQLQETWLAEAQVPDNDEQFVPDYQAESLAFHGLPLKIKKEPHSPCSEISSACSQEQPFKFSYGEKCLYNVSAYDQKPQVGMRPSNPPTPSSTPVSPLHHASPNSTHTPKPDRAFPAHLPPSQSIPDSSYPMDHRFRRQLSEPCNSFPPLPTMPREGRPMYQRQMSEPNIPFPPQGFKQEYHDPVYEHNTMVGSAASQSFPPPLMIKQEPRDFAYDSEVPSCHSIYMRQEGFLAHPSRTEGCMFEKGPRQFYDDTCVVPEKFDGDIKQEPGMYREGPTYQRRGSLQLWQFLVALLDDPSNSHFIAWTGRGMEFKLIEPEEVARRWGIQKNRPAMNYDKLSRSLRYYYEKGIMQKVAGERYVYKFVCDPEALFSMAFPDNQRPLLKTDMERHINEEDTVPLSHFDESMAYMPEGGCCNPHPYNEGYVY
# In short: as §1
# [11] = biological target: T6, ERF (Homo sapiens, UniProt P50548 1-548); details: protein: recombinant; tags: N-terminal GST; dsDNA, one strand shown
# T6 sequence: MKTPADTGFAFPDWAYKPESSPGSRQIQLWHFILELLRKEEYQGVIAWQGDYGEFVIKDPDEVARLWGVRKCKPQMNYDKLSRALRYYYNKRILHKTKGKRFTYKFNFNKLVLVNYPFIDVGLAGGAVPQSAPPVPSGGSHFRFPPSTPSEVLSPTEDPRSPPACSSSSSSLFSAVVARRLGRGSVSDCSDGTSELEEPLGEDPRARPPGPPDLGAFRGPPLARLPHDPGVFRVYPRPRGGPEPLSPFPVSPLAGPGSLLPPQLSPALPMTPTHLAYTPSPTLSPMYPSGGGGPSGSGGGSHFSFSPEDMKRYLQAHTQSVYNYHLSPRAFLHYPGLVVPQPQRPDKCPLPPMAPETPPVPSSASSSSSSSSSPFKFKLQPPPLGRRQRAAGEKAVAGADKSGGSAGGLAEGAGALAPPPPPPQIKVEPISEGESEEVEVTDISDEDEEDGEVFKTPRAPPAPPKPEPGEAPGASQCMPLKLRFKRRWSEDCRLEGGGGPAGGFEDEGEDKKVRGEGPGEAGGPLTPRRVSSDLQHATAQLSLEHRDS
# In short: as §1
# [12] = biological target: T7, ETV3L (Homo sapiens, UniProt Q6ZN32 1-361); details: protein: recombinant; tags: N-terminal GST; dsDNA, one strand shown
# T7 sequence: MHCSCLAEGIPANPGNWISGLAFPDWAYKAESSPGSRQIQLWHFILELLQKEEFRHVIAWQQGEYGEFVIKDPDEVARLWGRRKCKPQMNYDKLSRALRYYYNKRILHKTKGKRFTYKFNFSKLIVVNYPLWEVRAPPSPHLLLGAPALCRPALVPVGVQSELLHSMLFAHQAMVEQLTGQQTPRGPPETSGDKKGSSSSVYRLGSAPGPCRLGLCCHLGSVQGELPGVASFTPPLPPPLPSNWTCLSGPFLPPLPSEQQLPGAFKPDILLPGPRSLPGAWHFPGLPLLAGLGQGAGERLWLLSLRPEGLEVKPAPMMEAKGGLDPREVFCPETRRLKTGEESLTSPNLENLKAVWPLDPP
# In short: as §1
# [13] = biological target: T8, ETS2 (Homo sapiens, UniProt P15036 1-469); details: protein: recombinant; tags: N-terminal GST; dsDNA, one strand shown
# T8 sequence: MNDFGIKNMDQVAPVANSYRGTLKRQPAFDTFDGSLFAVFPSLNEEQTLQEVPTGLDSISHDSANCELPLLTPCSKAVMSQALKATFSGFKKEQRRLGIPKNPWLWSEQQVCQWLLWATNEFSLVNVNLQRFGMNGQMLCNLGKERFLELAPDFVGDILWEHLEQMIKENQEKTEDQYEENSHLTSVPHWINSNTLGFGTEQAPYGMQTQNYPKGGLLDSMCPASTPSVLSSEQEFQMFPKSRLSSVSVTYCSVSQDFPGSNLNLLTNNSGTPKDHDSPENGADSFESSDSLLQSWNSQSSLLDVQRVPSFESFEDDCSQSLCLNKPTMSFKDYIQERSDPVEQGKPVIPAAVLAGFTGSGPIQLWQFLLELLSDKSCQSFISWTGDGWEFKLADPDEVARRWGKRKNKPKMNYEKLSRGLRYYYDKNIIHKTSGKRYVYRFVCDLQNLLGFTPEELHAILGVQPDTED
# In short: as §1
# [14] = biological target: T9, SPDEF (Homo sapiens, UniProt O95238 1-335); details: protein: recombinant; tags: N-terminal GST; dsDNA, one strand shown
# T9 sequence: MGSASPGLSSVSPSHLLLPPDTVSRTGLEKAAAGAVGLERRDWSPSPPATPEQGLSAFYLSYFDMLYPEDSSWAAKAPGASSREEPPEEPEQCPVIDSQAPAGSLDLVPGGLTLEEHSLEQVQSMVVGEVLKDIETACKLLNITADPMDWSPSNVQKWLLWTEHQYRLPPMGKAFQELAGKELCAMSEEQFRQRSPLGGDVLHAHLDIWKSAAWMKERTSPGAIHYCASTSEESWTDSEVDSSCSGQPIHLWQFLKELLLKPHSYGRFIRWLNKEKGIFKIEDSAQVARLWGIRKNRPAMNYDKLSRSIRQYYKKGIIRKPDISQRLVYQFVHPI
# In short: as §1
# [15] = biological target: T10, ETV7 (Homo sapiens, UniProt Q9Y603 1-341); details: protein: recombinant; tags: N-terminal GST; dsDNA, one strand shown
# T10 sequence: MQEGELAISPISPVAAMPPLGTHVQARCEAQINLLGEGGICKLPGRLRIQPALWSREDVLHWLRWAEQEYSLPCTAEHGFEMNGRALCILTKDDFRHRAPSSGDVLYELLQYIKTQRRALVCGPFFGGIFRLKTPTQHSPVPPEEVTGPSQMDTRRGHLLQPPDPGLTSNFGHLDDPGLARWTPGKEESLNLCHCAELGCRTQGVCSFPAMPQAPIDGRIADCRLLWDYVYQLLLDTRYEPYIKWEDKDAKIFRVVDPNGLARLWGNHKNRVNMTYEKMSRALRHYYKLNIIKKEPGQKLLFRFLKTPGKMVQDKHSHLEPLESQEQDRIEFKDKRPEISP
# In short: as §1
# [16] = biological target: T11, ELF5 (Homo sapiens, UniProt Q9UKW6-2 1-255); details: protein: recombinant; tags: N-terminal GST; dsDNA, one strand shown
# T11 sequence: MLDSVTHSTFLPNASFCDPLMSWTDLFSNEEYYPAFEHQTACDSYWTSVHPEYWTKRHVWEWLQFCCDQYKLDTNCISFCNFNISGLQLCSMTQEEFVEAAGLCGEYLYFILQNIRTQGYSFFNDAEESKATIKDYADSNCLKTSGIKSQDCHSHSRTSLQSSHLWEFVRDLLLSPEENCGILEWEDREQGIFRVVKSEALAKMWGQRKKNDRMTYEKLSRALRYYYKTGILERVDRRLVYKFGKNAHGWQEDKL
# In short: as §1
# [17] = biological target: T12, ETV3 (Homo sapiens, UniProt P41162-2 1-143); details: protein: recombinant; tags: N-terminal GST; dsDNA, one strand shown
# T12 sequence: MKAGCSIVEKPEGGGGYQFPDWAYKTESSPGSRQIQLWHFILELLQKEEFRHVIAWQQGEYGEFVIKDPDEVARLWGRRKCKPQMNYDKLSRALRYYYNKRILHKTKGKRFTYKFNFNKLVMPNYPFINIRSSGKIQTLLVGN
# In short: as §1
# [18] = biological target: ETV6 (Homo sapiens, UniProt P41212 1-452); details: protein: recombinant; tags: N-terminal GST; dsDNA, one strand shown
# Chain of ETV6 (P41212 whole entry): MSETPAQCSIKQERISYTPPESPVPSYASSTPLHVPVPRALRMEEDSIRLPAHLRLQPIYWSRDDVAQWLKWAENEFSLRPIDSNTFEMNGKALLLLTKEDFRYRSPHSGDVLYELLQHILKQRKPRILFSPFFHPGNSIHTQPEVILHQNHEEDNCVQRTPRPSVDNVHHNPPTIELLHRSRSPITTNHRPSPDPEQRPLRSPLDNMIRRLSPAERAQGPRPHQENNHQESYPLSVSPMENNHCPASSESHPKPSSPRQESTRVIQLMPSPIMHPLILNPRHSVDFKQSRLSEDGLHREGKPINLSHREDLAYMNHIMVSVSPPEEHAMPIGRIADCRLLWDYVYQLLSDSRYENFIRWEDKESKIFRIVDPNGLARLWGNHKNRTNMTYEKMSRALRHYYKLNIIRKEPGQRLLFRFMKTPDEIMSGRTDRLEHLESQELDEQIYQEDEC
# In short: as §1
sequence,measurement,setting,value
ACAGCT,binding signal,[1],"1.07 fold enrichment (6-mer frequency, TF over GST control)"
same,binding signal,[2],"1.02 fold enrichment (6-mer frequency, TF over GST control)"
same,binding signal,[3],"1.07 fold enrichment (6-mer frequency, TF over GST control)"
same,binding signal,[4],"1.11 fold enrichment (6-mer frequency, TF over GST control)"
same,binding signal,[5],"1.15 fold enrichment (6-mer frequency, TF over GST control)"
same,binding signal,[6],"1.13 fold enrichment (6-mer frequency, TF over GST control)"
same,binding signal,[7],"1.16 fold enrichment (6-mer frequency, TF over GST control)"
same,binding signal,[8],"1.36 fold enrichment (6-mer frequency, TF over GST control)"
same,binding signal,[9],"1.18 fold enrichment (6-mer frequency, TF over GST control)"
same,binding signal,[10],"1.08 fold enrichment (6-mer frequency, TF over GST control)"
same,binding signal,[11],"1.24 fold enrichment (6-mer frequency, TF over GST control)"
same,binding signal,[12],"1.19 fold enrichment (6-mer frequency, TF over GST control)"
same,binding signal,[13],"1.12 fold enrichment (6-mer frequency, TF over GST control)"
same,binding signal,[14],"1.02 fold enrichment (6-mer frequency, TF over GST control)"
same,binding signal,[15],"1.21 fold enrichment (6-mer frequency, TF over GST control)"
same,binding signal,[16],"1.12 fold enrichment (6-mer frequency, TF over GST control)"
same,binding signal,[17],"1.14 fold enrichment (6-mer frequency, TF over GST control)"
same,binding signal,[18],"1.08 fold enrichment (6-mer frequency, TF over GST control)"
